Rab9 prom act: Rab9 promoter activation | Huh7 Rab9 promoter-luciferase reporter, luminescence, 24 h | Potency, µM (top dose mostly 9.22 µM), inactives show at the top dose activation, negative = inhibition, most hits filed as activators | 2.8% of 320,000 active; also: % of control where 0% means no effect; nearly all actives have a fitted effect of over 60% in size
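Luminescence read-out: Huh7 cells stably expressing Rab9-luciferase, treated 24 h with compound at 37 °C, then lysed with luciferase reagent for 10 min at ambient before reading.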
FLuc modulator: inhibits or activates purified firefly luciferase, miR-21 counter-screen | 6.9% of 360,000 active | Potency, µM (doses to about 57.5 µM), inactives show at the highest dose activity change, negative = inhibition, hits mostly inhibitors | purified FLuc, Km substrates, luminescence inhibition;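 also: plate controls were vehicle for no effect and reference inhibitor for full effect; nearly all actives have a fitted effect of over 55% in size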
Target sequence (P08659 whole entry, looked up): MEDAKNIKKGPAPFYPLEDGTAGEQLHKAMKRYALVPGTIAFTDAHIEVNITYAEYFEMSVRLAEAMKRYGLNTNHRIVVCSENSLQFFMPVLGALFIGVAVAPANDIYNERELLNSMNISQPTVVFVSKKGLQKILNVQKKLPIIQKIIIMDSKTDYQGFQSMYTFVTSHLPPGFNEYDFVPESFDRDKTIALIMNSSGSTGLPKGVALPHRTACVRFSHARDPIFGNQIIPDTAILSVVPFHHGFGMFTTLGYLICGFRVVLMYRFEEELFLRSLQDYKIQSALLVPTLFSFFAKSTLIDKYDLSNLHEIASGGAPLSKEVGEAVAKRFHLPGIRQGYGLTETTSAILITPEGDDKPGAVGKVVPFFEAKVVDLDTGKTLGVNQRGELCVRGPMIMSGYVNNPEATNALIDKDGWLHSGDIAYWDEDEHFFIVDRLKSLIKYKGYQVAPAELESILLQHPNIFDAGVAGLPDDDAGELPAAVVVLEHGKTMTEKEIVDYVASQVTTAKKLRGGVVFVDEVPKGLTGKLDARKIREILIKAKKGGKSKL
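Purified P. pyralis luciferase (10nM final) with 10uM D-luciferin and 10uM ATP (Km levels) in 50mM Tris acetate pH 7.5, 10mM Mg acetate, 0.01% Tween-20, 0.05% BSA; qHTS 6-point titration, ~60 µM downward; luminescence read.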
ELG1 genotoxic: induces genotoxicity in HEK293T cells with luciferase-tagged ELG1 | HEK293T ELG1-luciferase reporter, luminescence, 16 h | Potency, µM (top dose mostly 46 µM), inactives show at the top dose activity change, positive = activation, actives largely listed as activators | 1.3% of 330,000 active; also: % of control where 0% means no effect; nearly all actives have a fitted effect of over 60% in size
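HEK293T cells expressing luciferase-tagged ELG1 were exposed to compound or DMSO vehicle for 16 hr at 37 °C and 5% CO2. Luciferase activity was then measured with ONE-Glo after 30 min at room temperature.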
ELG1 DNA repair: ELG1-dependent DNA repair inhibition | HEK293T ELG1-luciferase reporter, luminescence, 16 h; DNA damage induced by 5-fluorouridine | Potency, µM (series often up to 46.1 µM), for the others: at the highest dose activity change, negative = inhibition, hits mostly inhibitors | 2.3% of 330,000 active | AID 504467; also: % is scaled to controls: 0 for no effect and ±100 for the full control effect; nearly all actives have a fitted effect of over 55% in size
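In this reporter screen, reduction of luminescence relative to DMSO vehicle indicated activity. Compounds and 5-fluorouridine were added together to 2,000 cells per well, incubated for 16 hr at 37 °C, then developed with ONE-Glo.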
NPC1 promoter act: NPC1 promoter activation; Huh7 NPC1 promoter luciferase reporter, 24 h; Potency, µM (series often up to 9.22 µM), for inactives: top-dose activation, usual class: activators; 2.4% of 320,000 active; AID 485313; also: % of control where 0% means no effect; nearly all actives have a fitted effect of over 60% in size
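Stably transfected Huh7 (NPC1 promoter→luciferase), 1500 cells/well in Opti-MEM + 10% FBS, 2 h settle, then compound 24 h at 37 °C. Luminescence after 10 min with Amplite reagent.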
SMN2 splice up: increases expression of the SMN2 splice variant | 2.8% of 210,000 active | Potency, µM (doses to about 46.1 µM), for the others: top-dose activity change, positive = activation, hits mostly activators | AID 1458 | HEK293 SMN2-luciferase splicing reporter, luminescence, 30-36 h; also: % of control where 0% means no effect; nearly all actives have a fitted effect of over 55% in size
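qHTS luciferase splicing reporter: luminescence rises when SMN2 exon 7 is included in transfected HEK293 cells. Compound exposure lasted 30-36 h at 37C, with 4.5 mM final sodium butyrate as control, followed by a ONE-Glo read.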
* marks the source's active call; other numbers are inactive results; ? = inconclusive; · = no result shown; [ ] = remark or other dose. Most compounds without a hit are left out; they make up all but 9.3% or so of the library. Calls follow the shape of the dose curve; as a rule, active = well fitted curve in the direction sought with a large enough effect; inconclusive = small, poorly fitted or top-dose-only effect, or another doubt; inactive = no such curve, though single readings can be large; an effect the other way counts as inactive or inconclusive. Potency is read from the fitted curve at half-maximal effect.

SMILES | Rab9 prom act | FLuc modulator | ELG1 genotoxic | ELG1 DNA repair | NPC1 promoter act | SMN2 splice up
CN(C)c1ccc(/C=C/C(=O)c2cc(Cl)ccc2O)cc1 | 2% | 9.5µM* | 0% | ? | ? | ·
CSc1nc(-c2ccccc2F)c(C#N)c(=O)n1C | 3% | 0% | -8% | 18% | -3% | -1%
COc1ccc(-n2c(C)cc(/C=C3\C(=O)NN(c4ccccc4)C3=O)c2C)cc1 | 27% | 2.7µM* | ? | ? | ? | ?
O=[N+]([O-])c1cc(/C=N\Nc2nccs2)ccc1O | 1% | 17µM* | -5% | -17% | 5% | ?
CC(=O)c1ccc(NC(=O)CSc2nnc(-c3ccncc3)n2C2CC2)cc1 | -1% | 5% | 5% | 3% | -5% | ·
Cc1ccc(Cl)cc1N1CCN(CCNC(=O)Nc2ccccc2Cl)CC1 | · | 4% | · | · | · | 9%
O=C(CCc1nc2ccccc2[nH]1)NC1CCCCC1 | 0% | 3% | -4% | 1% | -5% | -4%
Cc1ccc(NC(=O)c2c(NC(=O)c3ccccc3)sc3c2CCC3)cc1 | · | ? | · | · | · | 2%
NC(=O)COc1c(-c2ccc(Br)o2)oc2ccccc2c1=O | -2% | 0% | -4% | -25% | -4% | ·
COC(=O)c1ccc(C(=O)Nc2ccc(F)cc2)cc1 | ? | 12µM* | 14% | ? | 2.5µM* | ·
COc1ccc2c(c1)C(=O)N1[C@H]3c4cc(Br)ccc4OC[C@@H]3[C@H](c3ccccc3)[C@]1(C)C(=O)N2 | 1% | 3% | 0% | ? | -5% | ·
COc1ccc(-c2cc(C(=O)N3CCN(c4ccccc4O)CC3)c3ccccc3n2)cc1 | 2µM* | 0.67µM* | 0% | 20% | 3.2µM* | ·
COc1cc(OC)cc(-c2nnc(SCC(=O)N(Cc3ccccc3)C(C)(C)C)o2)c1 | 9% | 2% | -30% | 23µM* | -6% | -24%
N#CCCCSc1nnc(CSc2nc3ccccc3s2)n1-c1ccccc1 | 4% | 4% | -11% | ? | 1% | -24%
Cc1cc(/C=C2/NC(=O)NC2=O)c(C)n1-c1ccc(C#N)cc1 | 1% | 0% | 2% | 6% | -3% | -17%
O=C(Nc1ccc2c(c1)OCCO2)c1ccc(Cl)c(Cl)c1 | 1.4µM* | 4.8µM* | 2.6µM* | ? | 1.6µM* | ·
CCOc1cccc(/C=N/N2C(C)CCCC2C)c1O (stereo unspecified) | 4% | 17µM* | 7% | 22% | -1% | ·
COc1ccc(C(=O)N2CCN(C)C(=O)[C@@H]2C)cc1OC1CCN(C(C)=O)CC1 | 6% | 1% | -1% | ? | -5% | ·
O=C(CCS(=O)(=O)c1ccccc1)N1CCN(c2ccccc2F)CC1 | 1.3µM* | 11µM* | 8.2µM* | ? | 1.8µM* | ·
O=C1/C(=C/c2ccco2)CCc2ccccc21 | ? | 2.1µM* | 7.3µM* | ? | 4µM* | ?
Cc1c2cnn(CC(=O)NCCCN3CCCCC3C)c(=O)c2c(C)n1Cc1ccccc1 (stereo unspecified) | 6% | -2% | 5% | 0% | -4% | ·
CCc1ccc(OCc2nnc(SCC(=O)NC3CCCCC3)o2)cc1 | 1% | 11µM* | 2% | 1% | -1% | ·
COc1ccc2oc(=O)c(C(=O)NCc3ccccc3)cc2c1 | -2% | 3% | 1% | 2% | 2% | ·
CCn1ccc2c(OCC(=O)NCc3ccc(C)cc3)cccc2c1=O | · | -2% | · | · | · | ·
CCOc1cc2sc(N3CCC(C(=O)Nc4ccc(C)cc4)CC3)nc2cc1Br | · | -9% | · | · | · | 16µM*
SMILES | Rab9 prom act | FLuc modulator | ELG1 genotoxic | ELG1 DNA repair | NPC1 promoter act | SMN2 splice up
COc1cccc(OCc2nc3ccccc3n2C)c1 | · | 11µM* | · | · | · | 16µM*
CCN(CC)CCCn1c2c(c(SCC(=O)Nc3cc(C)on3)nc1=O)CCC2 | 7% | -3% | 0% | 2% | 7% | ·
O=C1NC(=S)N/C1=C/C=C/c1ccccc1 | ? | -14% | ? | ? | 18% | 20%
CC1(C)CSC(=NCCc2ccccc2)N1 | 8% | -5% | 6% | 20% | 13% | ·
O=C(COC(=O)Cn1cnc2ccccc21)Nc1ccc2c(c1)C(=O)c1ccccc1C2=O | ? | ? | 12µM* | ? | ? | -12%
O=C(CC1C(=O)NCCN1Cc1ccccn1)NCCc1ccccc1F (stereo unspecified) | 23% | 7% | 10% | 12% | 6% | ·
CC(C)c1ccc(NC(=O)CCc2ccccc2)cc1 | ? | 24µM* | ? | ? | 26% | ·
Cc1ccc(C(=O)N2CCN(c3ccccc3O)CC2)cc1S(=O)(=O)N1CCCCC1 | -6% | -2% | -2% | ? | 0% | ·
CCc1ccc(C(=O)NNC(=O)CN2C(=O)NC(CC)(c3ccccc3)C2=O)cc1 (stereo unspecified) | -1% | 17µM* | 1% | 16% | 5% | ·
CCOC(=O)c1cc(C(=O)OCC)cc(-n2cc(O)c(C(=O)OCC)n2)c1 | 0% | -1% | 0% | -24% | 0% | 0%
O=C(C1CCN(S(=O)(=O)c2ccccc2)CC1)N1CCc2ccccc21 | ? | 21µM* | -3% | -3% | 21% | ·
COc1cccc(NC2=Nc3cccc4cccc2c34)c1 | -3% | 12µM* | 4% | ? | -3% | 14%
COc1ccc(C(=O)N2CC3(CC(c4cccc(NC(=O)COc5ccc(Cl)cc5)c4)=NO3)C[C@@H]2C(N)=O)cc1 (stereo partly specified) | -2% | 11µM* | -12% | ? | 1% | ·
CC(C)c1ccc(NC(=S)NCc2cccs2)cc1 | 20% | 15µM* | ? | ? | 24% | 17%
COc1ccc(-c2nnn(Cc3ccccc3)n2)cc1 | 3.2µM* | 21µM* | ? | ? | ? | ·
S=C(NCc1ccco1)Nc1cccc(Cl)c1 | -6% | 1% | -6% | -3% | 0% | -16%
Cc1cc(C)nc(NC(=O)c2cc(-c3ccc4c(c3)OCO4)nc3ccccc23)c1 | -3% | ? | -9% | 18µM* | -2% | ·
CC(SCc1ccccc1)C(=O)Nc1ccccc1 (stereo unspecified) | 5% | 3% | -9% | 1% | 2% | ·
C(=N\Nc1ccc2nncn2n1)/c1ccccn1 | -2% | -3% | ? | 5.8µM* | -1% | ·

Screening results as filed in PubChem.
